Values joined by “and” are separate entries in the source; they are usually repeats but may differ in a detail not shown here. Equal entries are not always repeated. Structures can show the parent of a compound that is named as a salt.
Legend:
Assay in all cases: cell viability relative to vehicle control; higher = less cytotoxic
Details in all cases: 10 µM
K562 = system: K562
Procedure, shortened: (§1)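 CRISPR-edited mutant clones and isogenic wild-type clones from four leukaemia lines were screened against Selleck bioactive, kinase and epigenetic probe libraries, with identity-inconsistent compounds excluded. Each compound was acoustically dispensed at a single 10 µM dose into 384-well plates holding 2000 cells in 50 µL medium per well. After 48 h the supernatant was removed and CellTiter-Glo luminescence was read. Viability was expressed as percent of the on-plate vehicle control and analysed in Genedata Screener.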

MARIMO = system: MARIMO
Procedure, shortened: as §1

MOLM14 = system: MOLM14
Procedure, shortened: as §1

OCI-AML2 = system: OCI-AML2
Procedure, shortened: as §1

SMILES | cell viability (K562; SRSF2 genotype: SRSF2 P95H/wt) | cell viability (K562; SRSF2 genotype: SRSF2 wt/wt) [%] | cell viability (MARIMO; SRSF2 genotype: SRSF2 P95H/wt) [%] | cell viability (MARIMO; SRSF2 genotype: SRSF2 wt/wt) [%] | cell viability (MOLM14; SRSF2 genotype: SRSF2 P95H/wt) [%] | cell viability (MOLM14; SRSF2 genotype: SRSF2 wt/wt) [%] | cell viability (OCI-AML2; SRSF2 genotype: P95H/wt) [%] | cell viability (OCI-AML2; SRSF2 genotype: wt/wt) [%]
Clc1ccc2nsnc2c1NC1=NCCN1 [Tizanidine HCl] | 104% and 101% | 104 | 94.3 | 107 | 103 | 99.6 | 101 | 106
COC(=O)c1ccc2c(C(=Nc3ccc(N(C)C(=O)CN4CCN(C)CC4)cc3)c3ccccc3)c(O)[nH]c2c1 [Nintedanib (BIBF 1120)] | 1.02% and 0.94% | 2.25 | 39 | 34.4 | 2.6 | 4.94 | 0.94 | 5.1
O=c1[nH]cnc2c1ncn2[C@H]1C[C@H](O)[C@@H](CO)O1 [2'-Deoxyinosine] | 120% and 113% | 116 | 104 | 107 | 105 | 118 | 103 | 111
CCC[C@H](Nc1nc(-c2ccc(NC(=O)NCC)c(OC)c2)ncc1C)c1cccnc1 | 10.5% and 35.4% | 31.9 | 7.27 | 10 | 1.24 | 1.12 | 0.85 | 2.78
CN1CCN(C(=O)C=Cc2ccc([N+](=O)[O-])o2)CC1 | 43.9% and 54.3% | 65.3 | 65 | 72.4 | 40.7 | 35.7 | 24.7 | 42.6
Cc1ccc(S(=O)(=O)c2ccc([N+](=O)[O-])o2)cc1 | 0.16% and 0.25% | 0.18 | 0.21 | 0.25 | 0.19 | 0.2 | 0.21 | 0.26
CC(=O)NC[C@H]1CN(c2ccc(N3CCOCC3)c(F)c2)C(=O)O1 [Linezolid (Zyvox)] | 81.9% and 81.7% | 84.3 | 85 | 92.5 | 88.3 | 85.5 | 81.4 | 86.7
Nc1nc2c(ncn2COCCO)c(=O)[nH]1 [Acyclovir (Aciclovir)] | 98% and 101% | 95.1 | 99.2 | 98.3 | 103 | 99.1 | 105 | 102
O=C(c1ccccc1)c1ccc2nc(NC(=O)c3csc(C4CCN(c5ncnc6ccsc56)CC4)n3)[nH]c2c1 | 45.4% and 37.5% | 39.3 | 41.3 | 37.5 | 34.2 | 26.5 | 26.2 | 25
CCCCNC(=O)NS(=O)(=O)c1ccc(C)cc1 [Tolbutamide] | 98% and 102% | 102 | 105 | 116 | 102 | 105 | 101 | 110
O=C(N/N=C/c1ccc(O)c(O)c1)c1cc2ccccc2cc1O [Dynasore] | 88.5% and 89.6% | 96 | 72.8 | 78.7 | 94.2 | 94.4 | 80 | 73
CCCCCCCCN=c1ccn(CCCCCCCCCCn2ccc(=NCCCCCCCC)cc2)cc1 [Octenidine Dihydrochloride] | 0.46% and 0.39% | 0.55 | 0.32 | 0.34 | 0.3 | 0.33 | 0.29 | 0.41
O=C(O)CCc1ccc(O)cc1O [Hydroumbellic acid] | 96% and 92.8% | 90.8 | 95.6 | 104 | 100 | 100 | 93.3 | 106
CNC(=O)c1c(F)cccc1Nc1nc(Nc2cc3c(cc2OC)CCN3C(=O)CN(C)C)nc2[nH]ccc12 | 6.79% and 7.34% | 5.25 | 46.2 | 38.8 | 0.66 | 0.35 | 0.91 | 1.46
O=[N+]([O-])c1ccc(S(=O)(=O)N2CCN(c3ccnc4cc(Cl)ccc34)CC2)c([N+](=O)[O-])c1 | 69.2% and 80.5% | 71.8 | 27.1 | 30.7 | 2.07 | 22.7 | 0.47 | 0.54
N#Cc1ccc2[nH]c(O)c(-c3ccc(CN4CCOCC4)cn3)c2c1 | 73.5% and 54.9% | 78.4 | 81.4 | 97.9 | 71.2 | 93.3 | 98.7 | 123
O=c1c(-c2ccc(O)cc2)coc2cc(O)cc(O)c12 [Genistein] | 97.4% and 105% | 105 | 92.6 | 87.8 | 79.4 | 88.7 | 81.8 | 87.4
Cc1cn(-c2cc(NC(=O)c3ccc(C)c(Nc4nccc(-c5cnccn5)n4)c3)cc(C(F)(F)F)c2)cn1 [Radotinib] | 22.3% and 38.7% | 22.1 | 107 | 111 | 104 | 100 | 103 | 104
COC(=O)/C=C/C(=O)OC [Dimethyl Fumarate] | 101% and 108% | 94.7 | 103 | 95.6 | 102 | 99.5 | 111 | 110
Cc1ccc(C(C)C)cc1 [p-Cymene] | 111% and 96.9% | 113 | 95.9 | 99.5 | 100 | 106 | 117 | 119
Oc1c(F)cc(-c2cnccc2-c2ccc(N3CCOCC3)cc2)cc1F | 101% and 106% | 105 | 97.5 | 92.6 | 75.5 | 104 | 120 | 103
CCC[C@H](NC(=O)/C(C#N)=C/c1cccc(Br)n1)c1ccccc1 [Degrasyn (WP1130)] | 11.2% and 17.4% | 9.59 | 2.97 | 1.3 | 0.32 | 0.25 | 0.67 | 0.8

SMILES | cell viability (K562; SRSF2 genotype: SRSF2 P95H/wt) | cell viability (K562; SRSF2 genotype: SRSF2 wt/wt) [%] | cell viability (MARIMO; SRSF2 genotype: SRSF2 P95H/wt) [%] | cell viability (MARIMO; SRSF2 genotype: SRSF2 wt/wt) [%] | cell viability (MOLM14; SRSF2 genotype: SRSF2 P95H/wt) [%] | cell viability (MOLM14; SRSF2 genotype: SRSF2 wt/wt) [%] | cell viability (OCI-AML2; SRSF2 genotype: P95H/wt) [%] | cell viability (OCI-AML2; SRSF2 genotype: wt/wt) [%]
CC(C)NCC(O)COc1cccc2ccccc12 (centres undefined) [Propranolol HCl] | 94% and 88.3% | 97.6 | 86.2 | 92.9 | 94.2 | 98.2 | 84.7 | 97
O=C(O)CC[C@H]1CC[C@@](c2cc(F)ccc2F)(S(=O)(=O)c2ccc(Cl)cc2)CC1 | 102% and 101% | 97.9 | 91.6 | 92.1 | 98.3 | 99.2 | 102 | 97
CC(C)c1cc2c(N3CCN(C4=NCC(C)(C)S4)CC3)ncnc2s1 [MI-3 (Menin-MLL Inhibitor)] | 75.8% and 67.2% | 67.3 | 75.4 | 55 | 72.2 | 72.3 | 40.6 | 45.1
C=CC(=O)Nc1cc(Nc2nccc(-c3c[nH]c4ccccc34)n2)c(OC)cc1N(C)CCN(C)C | 12.6% and 20.8% | 24 | 6.47 | 9.15 | 0.38 | 0.41 | 0.35 | 0.67
CC(=O)[C@H]1CC[C@H]2[C@@H]3CCC4=CC(=O)CC[C@]4(C)[C@H]3CC[C@]12C [Progesterone (Prometrium)] | 78% and 87.7% | 81.7 | 60.7 | 38.8 | 75 | 78.8 | 54.5 | 59.9
CCN(CC)CCN(Cc1ccc(-c2ccc(C(F)(F)F)cc2)cc1)C(=O)Cn1c(SCc2ccc(F)cc2)nc(=O)c2c1CCC2 | 0.31% and 0.26% | 0.26 | 0.34 | 0.46 | 0.23 | 0.24 | 0.22 | 0.29
O=C(CNc1ccc2ccccc2c1)N/N=C/c1cc(Br)c(O)c(Br)c1O | 81.1% and 82.1% | 72.8 | 50.8 | 65.4 | 62.3 | 51.7 | 49.8 | 58.5
O=c1oc2c(O)c(O)cc3c(=O)oc4c(O)c(O)cc1c4c23 [Ellagic acid] | 92.7% and 105% | 93.7 | 96.3 | 105 | 106 | 103 | 101 | 101
C=CC[C@@H]1/C=C(\C)C[C@H](C)C[C@H](OC)[C@H]2O[C@@](O)(C(=O)C(=O)N3CCCC[C@H]3C(=O)O[C@H](/C(C)=C/[C@@H]3CC[C@@H](O)[C@H](OC)C3)[C@H](C)[C@@H](O)CC1=O)[C@H](C)C[C@@H]2OC [Tacrolimus (FK506)] | 90.3% and 93.4% | 84.9 | 94.3 | 97.2 | 92.2 | 96.3 | 91.4 | 98.2
CCOC(=O)[C@H](CCc1ccccc1)N[C@@H](C)C(=O)N1C(=O)N(C)C[C@H]1C(=O)O [Imidapril HCl] | 93.9% and 85.6% | 90.9 | 84.9 | 94.4 | 95.1 | 95.2 | 108 | 87.7
Cc1ccc(Nc2nccc(N(C)c3ccc4c(C)n(C)nc4c3)n2)cc1S(N)(=O)=O [Pazopanib] | 84.1% and 94.1% | 85.8 | 96 | 104 | 69.4 | 83 | 73.8 | 71.2
Cc1cc(C)c(S(=O)(=O)n2cc(C)cc2C)c(C)c1 | 90.6% and 98.6% | 95.1 | 90.8 | 88.4 | 84.7 | 92.2 | 99.7 | 102
CN(CCOc1ccc(CC2SC(=O)NC2=O)cc1)c1ccccn1 (centres undefined) [Rosiglitazone HCl] | 100% and 101% | 97.4 | 102 | 115 | 103 | 109 | 102 | 105
Nc1ncnc2c1ncn2C1CC(O)C(CO)O1 (centres undefined) [2'-Deoxyadenosine monohydrate] | 113% and 106% | 105 | 96.4 | 94.5 | 102 | 99.6 | 95.5 | 96.5
Cc1ccc(O)c([C@H](CCN(C(C)C)C(C)C)c2ccccc2)c1 [Tolterodine tartrate (Detrol LA)] | 80.3% and 94% | 87.2 | 75.7 | 81.6 | 70 | 83.4 | 88.6 | 84
N#C/C(=C(/N)Sc1ccc(N)cc1)c1ccccc1C(F)(F)F | 85.3% and 90.9% | 85.1 | 54 | 46.4 | 82.4 | 91.5 | 67.7 | 61.3
COc1ccc2cc(C(=O)O)ccc2c1 [6-Methoxy-2-naphthoic acid] | 108% and 98.7% | 94.2 | 92 | 99.7 | 88.6 | 93.8 | 89.4 | 92.4
CC(=O)OC1C[C@H](C)CCC1C(C)C (stereo partly drawn) [(1R)-(-)-Menthyl acetate] | 98% and 101% | 101 | 92.4 | 97.6 | 98.5 | 106 | 104 | 114
COc1ccc(/C=C/C(=O)Nc2ccccc2C(=O)O)cc1OC | 98.1% and 98% | 98.1 | 108 | 102 | 98.9 | 100 | 113 | 102
Nc1ncnc2c1ncn2[C@@H]1O[C@H](CO)[C@@H](O)[C@@H]1O [Vidarabine monohydrate] | 105% and 101% | 110 | 86 | 98.5 | 97.6 | 103 | 110 | 119
CC1(C)CC(=O)c2c(C(F)(F)F)nn(-c3ccc(C(N)=O)c(N[C@H]4CC[C@H](O)CC4)c3)c2C1 | 23.7% and 29.5% | 27.1 | 30.9 | 25.9 | 3.24 | 4.55 | 13.9 | 21.4

Reference: the supplement of paper PMC10981050
